Bioassay records (PubChem BioAssay)
In the library only some 6.1% were active in any assay of this set; here they are far more common.
ATXN viability = Viability Counterscreen for Primary qHTS for Inhibitors of ATXN expression | S2 cells (HEK-293 line with an ATXN2-luciferase reporter) viability, CellTiter-Fluor protease fluorescence, 24 h | Potency, µM (top dose mostly 56.7 µM), usual class: cytotoxic | 400,000 tested, 0.49% active | AID 651635, 2014; note: nearly all actives have a fitted effect of over 40% in size
RORgamma inh = qHTS for inhibitors of ROR gamma transcriptional activity; Drosophila S2 Gal4-RORgamma UAS-luciferase reporter, 20 h; Potency, µM (doses to about 53.6 µM), usual class: inhibitors; 310,000 tested, 5.4% active; note: nearly all actives have a fitted effect of over 60% in size
Target sequence (P51450 whole entry, looked up, the tested form may be a part): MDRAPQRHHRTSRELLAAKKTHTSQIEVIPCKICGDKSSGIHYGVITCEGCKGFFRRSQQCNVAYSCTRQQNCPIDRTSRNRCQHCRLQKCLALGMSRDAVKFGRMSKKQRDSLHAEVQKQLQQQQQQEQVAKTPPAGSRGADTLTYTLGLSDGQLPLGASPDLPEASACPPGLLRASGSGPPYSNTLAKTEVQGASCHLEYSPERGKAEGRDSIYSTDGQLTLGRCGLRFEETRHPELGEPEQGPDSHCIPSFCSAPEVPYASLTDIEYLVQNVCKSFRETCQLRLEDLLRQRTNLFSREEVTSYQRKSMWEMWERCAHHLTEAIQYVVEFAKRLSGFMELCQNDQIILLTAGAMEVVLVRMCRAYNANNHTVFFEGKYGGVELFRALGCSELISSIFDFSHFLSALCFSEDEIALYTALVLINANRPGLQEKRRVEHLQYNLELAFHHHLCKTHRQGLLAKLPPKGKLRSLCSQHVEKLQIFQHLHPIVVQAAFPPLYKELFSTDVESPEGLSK
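Luminescence from a UAS-regulated Photinus luciferase reporter in stably transfected Drosophila Schneider cells is measured; decreased signal marks ROR gamma inhibition. Fusion expression is induced by 700 uM copper sulfate for 20 hr.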
TGFb inhibitor = qHTS for Inhibitors of TGF-b; HepG2 CAGA-GFP TGF-b/SMAD3 reporter, GFP fluorescence, 18 h; TGF-beta stimulated, 500 pg/mL final; Potency, µM (highest dose often 46.1 µM), usual class: inhibitors; 410,000 tested, 1.2% active; note: nearly all actives have a fitted effect of over 65% in size
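Inhibition of TGF-beta-driven CAGA-GFP reporter expression in HEPG2 cells is measured by cellular GFP fluorescence after 18 h stimulation with 500 pg/mL recombinant TGF-beta in 1% FBS medium at 37 degrees C.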
HepG2 tox = qHTS for Inhibitors of TGF-b: Cytotox Counterscreen; HepG2 CAGA-GFP viability, ATP luminescence, 18 h; Potency, µM (doses to about 46.1 µM), hits mostly cytotoxic; 410,000 tested, 0.76% active; AID 588856, 2011
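HepG2 CAGA-GFP cells (1000/well, DMEM with 1% FBS) received compound, then TGF-beta at 500 pg/mL final, and were incubated 18 hours at 37 degrees C. Viability was read by CellTiter-Glo luminescence. Media-only wells were set as complete cell-killing and DMSO as no toxicity.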
ATXN2 expr inh = Primary qHTS for Inhibitors of ATXN expression | HEK-293 ATXN2-luciferase reporter, luminescence, 24 h | Potency, µM (series often up to 57 µM), most hits filed as inhibitors | 360,000 tested, 0.72% active; note: nearly all actives have a fitted effect of over 55% in size
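ATXN2-luciferase reporter cells (luciferase flanked by upstream and downstream ATXN2 gene portions) were treated 24 h at 37 °C with compounds at up to 57 uM. SteadyGlo luminescence gave expression; GF-AFC fluorescence gave viability.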
Gal4-VP16 FLuc = VP16 counterscreen qHTS for inhibitors of ROR gamma transcriptional activity; Drosophila S2 Gal4-VP16 UAS-luciferase, luminescence, 20 h; Potency, µM (highest dose often 53.6 µM), usual class: inhibitors; 310,000 tested, 3.5% active; AID 2546, 2010;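 note: Gal4-VP16 expression switched on by copper sulfate through the metallothionein promoter; nearly all actives have a fitted effect of over 50% in size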
Numbers stand for hits; 0 = inactive; ? = inconclusive; - = no result shown; [ ] = remark or other dose. Calls come from the whole dose curve; as a rule, active = well fitted curve in the direction sought with a large enough effect; inconclusive = small, poorly fitted or top-dose-only effect, or another doubt; inactive = no such curve, though single readings can be large; an effect the other way counts as inactive or inconclusive.

SMILES | ATXN viability | RORgamma inh | TGFb inhibitor | HepG2 tox | ATXN2 expr inh | Gal4-VP16 FLuc
Cc1cccc(C(=O)Nc2nc3c(s2)CCCC3)c1 | - | - | ? | 0 | - | -
CCOC(=O)C1=CCN(S(=O)(=O)c2cccc(Cl)c2)C1c1cccc(C)c1 (stereo not given) | ? | - | 0 | 0 | 0 | -
CCC(C)NC(=O)CSCc1nc(-c2ccc(C)cc2)oc1C (stereo not given) | - | - | ? | 0 | - | -
c1ccc(-c2ccc(-c3csc4ncnc(Sc5nnnn5-c5ccccc5)c34)cc2)cc1 | - | - | ? | 0 | - | -
COc1cc(OC)cc(C(=O)OC/C(O)=C(\C#N)c2nc3ccccc3[nH]2)c1 | 0 | 6.3µM | 0 | 0 | 0 | 18µM
CSc1ccc(/C=N/NC(=O)c2ccc(C)c(C)c2)cc1 | 0 | ? | 0 | 0 | 0 | ?
COc1cc(/C=C/c2ccc3ccccc3n2)cc(OC)c1OC | - | - | 0 | 0 | - | -
S=c1[nH]nc(-c2ccccc2Cl)n1Cc1ccccc1 | ? | 2.8µM | 0 | 0 | 0[11.3 µM] | ?
C/C(CCN1CCCc2nc(C)c(C)cc21)=N\OC[C@@H](O)COCc1ccco1 | - | 0[10 µM] | - | - | - | 0[10 µM]
CC(C)(C)N1C(=O)c2ccc(C(=O)Nc3nccs3)cc2C1=O | 0 | 7.08µM | 0 | 0 | 0 | ?
CC1C/C(=C/c2ccncc2)C(=O)/C(=C/c2ccncc2)C1 (stereo not given) | ? | 7.1µM | 5.6µM | 5.6µM | - | 2.8µM
COc1cc(NC(=S)NCCC(c2ccccc2)c2ccccc2)cc(OC)c1 | 0 | 4.47µM | ? | 0 | 0 | 8.91µM
CCn1c(CC2C(=O)N(C)c3ccc(Br)cc32)nc2ccccc2c1=O (stereo not given) | - | - | ? | 0 | - | -
COc1ccc(-c2ccc(C(=O)Nc3cccc(F)c3)c3occc23)c(C)c1 | 0 | - | 0 | 0 | 0 | -
C=CCOc1c(Br)cc(/C=N/n2c(CC)n[nH]c2=S)cc1Br | 0 | 7.94µM | ? | 0 | 0 | 7.94µM
OCC1(Cc2cccc(C(F)(F)F)c2)CCN(Cc2cc3ccccc3o2)CC1 | 0 | 0 | ? | 0 | 0 | 0
COc1ccc(Nc2nnc(-c3ccc(C)c(S(=O)(=O)NCc4nc5ccccc5[nH]4)c3)c3ccccc23)cc1 | ? | - | 7.9µM | 0 | ? | -
Cc1cccc(C)c1NC(=S)N/N=C/c1ccccc1C(=O)O | 0 | ? | 0 | 0 | 0 | 0
COc1cc(/C=N/NC(=S)NC2CC3CC2C2C=CCC32)ccc1O (stereo not given) | ? | 1.6µM | ? | 0 | 0 | 4.5µM
Cc1ccc(-c2noc(CCCC(=O)Nc3cccnc3)n2)cc1 | ? | 0.56µM | 0 | 0 | ? | 3.2µM
Oc1ccccc1-c1nnc(COc2ccc(Cl)cc2Cl)o1 | 0 | 2.5µM | 0 | 0 | 0 | 4.5µM
C[C@@H](NC(=O)c1nc[nH]c1C(=O)NCC(=O)OC(C)(C)C)c1ccccc1 | 0 | 10µM | 0 | 0 | 0 | ?
COc1ccc(CN(C)C(=O)c2cccc(NC(=O)CC3SC(N4CCCCC4)=NC3=O)c2)c(OC)c1 (stereo not given) | ? | - | 0 | 0 | 20µM | -
Cc1ccc(NC(=O)CCCn2c(=O)c3cccn3c3ccccc32)c(Cl)c1 | - | - | 0 | 0 | - | -
O=C(NCCc1ccccc1F)c1ccc2c(c1)OCCO2 | ? | 0.63µM | 0 | 0 | 0.56µM | 0.79µM
SMILES | ATXN viability | RORgamma inh | TGFb inhibitor | HepG2 tox | ATXN2 expr inh | Gal4-VP16 FLuc
CCn1cc(C2=NC(CC(C)C)CO2)c2ccccc21 (stereo not given) | 0 | 3.98µM | 0 | 0 | 0 | ?
O=C(COc1ccccc1)Nc1nnc2n1CCS2 | - | - | 0 | 0 | - | -
COc1ccc(-c2nc(Cn3c(=O)cc(-c4ccccc4)c4c(C)nn(C)c43)c(C)o2)cc1OC | 0 | - | 0 | 0 | 0 | -
O=[N+]([O-])c1cc(C(F)(F)F)cc([N+](=O)[O-])c1NCCNC(=S)Nc1cccc(F)c1 | ? | ? | 11µM | 0 | ? | 0
S=C1NCN(Cc2ccccc2)CN1C1CCCCC1 | 0 | 0.794µM | 0 | 0 | 0 | 3.98µM
COc1ccc(/C=C/C(=O)c2cccs2)c(OC)c1 | - | 13µM | - | - | - | 35µM
CCOC(=O)CC(=O)CSc1ncnc2c1nnn2-c1ccc(OC)cc1 | 0 | 8.9µM | 0 | 0 | 0 | 0
CC(=O)n1cc(N(C(=O)CCl)c2ccccc2)c2ccccc21 | - | ? | 7.1µM | 7.1µM | ? | ?
Cc1ccc(N=Nc2c(=O)[nH]n3c(C)cc(C)nc23)cc1 | ? | ? | 0 | 0 | 0 | 0
CCOCc1cc(CN2CCN(c3cccc(C(F)(F)F)c3)CC2)c(O)c2ncccc12 | - | - | 2.8µM | 0 | - | -
CC(=O)Nc1ccc(S(=O)(=O)NNC2=NS(=O)(=O)c3ccccc32)cc1 | 0 | 10µM | 0 | 0 | 0 | 0
CC1C(=O)N(Cc2cn(CCC3OCCCO3)nn2)CCS(=O)(=O)N1Cc1ccc(-c2ccc(Cl)c(Cl)c2)cc1 (stereo not given) | 25µM | - | ? | 0 | 25µM | -
COc1ccccc1CNC(=O)C(=O)NCC(c1ccco1)S(=O)(=O)c1cccs1 (stereo not given) | - | - | ? | 0 | - | -
CCc1ccc2oc(-c3cc(N)ccc3Cl)nc2c1 | 0 | ? | 0 | 0 | 0 | 10µM
Cn1cc(C2NC(=O)c3ccccc3N2)c2ccccc21 (stereo not given) | ? | - | 0 | 0 | 0 | -
COc1ccc2c(c1)c1c(c(=O)n(CCc3ccccc3)c(=O)n1Cc1ccccc1)n2C | 0 | - | 0 | 0 | 0 | -
Cc1nn(-c2ccccc2)c(C)c1CC(=O)NCC1Cc2cc(-c3cncnc3)ccc2O1 (stereo not given) | 0 | - | - | - | - | -
CC(=O)/C=N/Nc1ccccc1 | 0 | 0 | 22.4µM | 0 | 0 | 0
Nc1ccc(C(=O)N/N=C\C=C\c2cccc([N+](=O)[O-])c2)cc1 | 0 | ? | 0 | 0 | 0 | 0
COc1ccc(NC(=S)N2CCN(Cc3ccccc3)CC2)cc1 | 0 | 11.2µM | 0 | 0 | 0 | 0[10 µM]
COc1ccccc1-c1cc(C(F)(F)F)nc(N2CCCC2)n1 | 0 | 0 | 0 | 0 | 0 | 0
Cc1csc(NC(=O)c2cn3ccccc3n2)n1 | 0 | 5µM | 0 | 0 | 4µM | 7.9µM
Cc1cccnc1Nc1nc(-c2ccc(O)cc2O)cs1 | 0 | 6.31µM | ? | 0 | 0 | ?
Clc1cnc(N/N=C/c2ccco2)c(Cl)c1 | 0 | 5.6µM | 0 | 0 | 0 | 13µM
Cn1c(Nc2ccc(F)cc2)nc2ccccc21 | ? | 0 | 0 | 0 | 0 | 0
SMILES | ATXN viability | RORgamma inh | TGFb inhibitor | HepG2 tox | ATXN2 expr inh | Gal4-VP16 FLuc
O=C(O)c1cc(/C=C/c2ccc(N3CCOCC3)c([N+](=O)[O-])c2)nc2ccccc12 | ? | 0 | 0 | 0 | 0 | ?
CCN1CCN(C(=O)c2sc3ncnc(NCC4CCCO4)c3c2C)CC1 (stereo not given) | 0 | - | - | - | - | -
CCOC(=O)c1ccccc1NC(=O)CSc1nc2cn(CC)nc2c(=O)n1Cc1ccc(Cl)cc1 | 0 | - | 0 | 0 | 0 | -
Cc1cccc(NC(=O)C(=O)NCC(c2cccnc2)N2CCN(Cc3ccccc3)CC2)c1 (stereo not given) | 0 | - | 0 | 0 | 0 | -
CCCOc1ccc(OC(=O)c2cn(-c3ccc(OC)cc3)c(=O)c3ccccc23)cc1 | - | - | 0 | 0 | - | -
c1ccc(-c2nnc(SCc3ccncc3)o2)cc1 | 0 | - | 0 | 0 | - | -
